# Results taken from PubChem BioAssay AID1508600 (Functional Genomics Laboratory (NCATS/FGL), 2020).
# About 3,700 (7%) of roughly 53,000 sequences were called active.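 Rule for the calls: active = gene knockdowns whose robust z-score for IL-1 alpha signal is at least 2 or at most -2, so actives lie on both sides; inactive = the rest.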 Only a selection was taken, and actives are over-represented in it overall.
# Assay: Components of the Cytosolic LPS Sensing Pathway: Gene Identification via Genome-wide siRNA Screen;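 note: robust z of the log signal after scaling to non-targeting control siRNA wells of the plate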
# Settings: RAW264.7 macrophages, IL-1a HTRF, actives lie on both sides, screened at 100 nM (by protocol), cells primed 5 h with Pam3CSK4 first
# Summary of the method: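 Using IL-1a HTRF as read-out, the screen measured release from RAW264.7 cells after 48h siRNA knockdown (100 nM), 5 h Pam3CSK4 priming and 24 h cytosolic LipidA. Values were expressed relative to negative-control wells as robust z-scores.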
row,Sequence,z-score
1,GGGCUUUGUUUCCAAGUUGTT against Muc15,-0.285 (inactive)
2,GGGUCCAAUAAACAUGUCUTT against B3galt4,0.234 (inactive)
3,CCGAGGUGAUUAGGAUAACTT against Traf3ip1,-0.694 (inactive)
4,GGAGCUAGCUAGAACAAGUTT against Slmap,1.58 (inactive)
5,GGGCAGAACUGCAUGAGAATT against Acp1,-0.176 (inactive)
6,GGUAGUUCAGAUCUGAUUUTT against Svep1,0.599 (inactive)
7,GGAUUAAUCAAACUGAGAGTT against Lrrtm2,-1.24 (inactive)
8,CCACAUCCUGACUACUACATT against Sumo2,-1.14 (inactive)
9,GGACCUGAACAAUAAGGUUTT against Tagap,-1.78 (inactive)
10,GGCAUGAGGGCAAAUGAAATT against 4933434M16Rik,-0.707 (inactive)
11,GGUUAAGACCUUAAACAGATT against Prl4a1,0.0572 (inactive)
12,GGAGAGUCUCCAGACUUUGTT against Med29,-0.521 (inactive)
13,CCUGGCAGUAAUCACCAUUTT against Olfr1158,-0.117 (inactive)
14,CCAAAUGUAGCGGAACUGATT against Rsu1,0.195 (inactive)
15,GCUGUAUGGCUAAGCAGUGTT against Olfr113,-0.42 (inactive)
16,CGUGGUUGAACUUUGUCCGTT against C1qtnf12,-0.569 (inactive)
17,GGGCAACCUGUCACAUUAUTT against Spam1,1.16 (inactive)
18,CCCUAAGGUGGCAGAAAUCTT against Atp1a2,-1.49 (inactive)
19,CCUUUUGUUUUACCUACUCTT against Tbx22,2.32 (active)
20,GCUGUGUUAGGAUUGUCCATT against Olfr553,0.252 (inactive)
21,GGAACAGGAGAAUGACAUCTT against D5Ertd579e,-1.25 (inactive)
22,GGACAUUGACACUUCCCUGTT against P2rx5,-1.85 (inactive)

row,Sequence,z-score
1,GGAAGAAGCAGAAGAACAUTT against Rpl12,2.55 (active)
2,GGAGAUGUACCACAAUGCCTT against Prss29,-0.128 (inactive)
3,GGAUUGAGAAAAUCUACAUTT against Tnfrsf8,0.505 (inactive)
4,GGAUGCUUGUGCAAAGAUGTT against Anks1b,0.862 (inactive)
5,GCUACAGAUUAGGGACAUATT against Pcdhb2,4.53 (active)
6,GCUUGAUAUAGUAUCCUUUTT against Prpf38b,-2.05 (active)
7,GUGAGACCAAGUUACAGGATT against Olfr1504,1.5 (inactive)
8,GCGACUGUGGUGGUUACAUTT against Bcas2,0.444 (inactive)
9,GGACACAGAAAAAGUUGAATT against Tbc1d4,-0.0174 (inactive)
10,GCAUGAUAUCAGUGGCAAGTT against Itga11,-2.41 (active)
11,GGAGAUACUAUGUUGCAUUTT against Fgf9,0.537 (inactive)
12,GGAAAGUGUUCUCUACAUGTT against Olfr1093,0.878 (inactive)
13,GGAAGACCAAUAGUACUGCTT against Il1rn,-0.0282 (inactive)
14,GGUACAUGAUCAAUUUAGATT against Tspyl4,0.726 (inactive)
15,GCUAAACUUAAGUCCAUCATT against Supt7l,-0.592 (inactive)
16,CCUUUGGUAAUCUCCAAAATT against Amph,0.862 (inactive)
17,GGUGAUCCUCAUAUUGGCCTT against Npy2r,-0.521 (inactive)
18,CCAUGGUCUAGCACAGUGGTT against Cpn2,-0.079 (inactive)
19,GCACCGACCACCAAAUCUATT against Prol1,0.65 (inactive)
20,GGACCUGGAUCUAUCCUACTT against Lrfn1,-0.969 (inactive)
21,CCUAGGAUAGAGAUUGUUGTT against Ndufaf3,0.135 (inactive)
22,GGCCAUGAUUGUGUUUCAGTT against Tspan8,1.76 (inactive)

row,Sequence,z-score
1,GCAUACCUAGGAAAAAACUTT against Ednra,0.524 (inactive)
2,GGCCUGUCCAAAGAAGUGATT against E2f3,2.2 (active)
3,GGCAAAUCCCGUUCACUGATT against Magel2,-1.08 (inactive)
4,GUCAAAGCACCAUUUGAGUTT against Vmn1r8,-0.842 (inactive)
5,GGAAGUAUUUCACAUGUGATT against Dctn1,-0.299 (inactive)
6,GGCUUGAAUCACCAACCAGTT against Sgcz,0.224 (inactive)
7,GGAAGACAUAUUUCAACAGTT against Ehhadh,-1.37 (inactive)
8,GCCCGCUCUCGGAUUUUGATT against Htr1b,1.5 (inactive)
9,CGAGAAGGGAUUUUAGAAGTT against A830018L16Rik,-0.92 (inactive)
10,GGCCUACAUUUUAAUUCAGTT against Tmem132c,-0.167 (inactive)
11,CCUGCACAACUGGAAACCUTT against Nectin2,-2.16 (active)
12,GGCAAUGCACUUAUAACUCTT against Olfr118,0.389 (inactive)
13,GCAGGUGAAAGUGCAGAUCTT against Timm13,3.35 (active)
14,CCUGCACACCAAGUAUCUGTT against Ccl6,-0.252 (inactive)
15,GGAACUUGGAAUUUAGUUGTT against Pla2g4b,1.43 (inactive)
16,GGUCCCAGCAUGUUUACGUTT against Slc2a12,3.04 (active)
17,CCUCAUCCAACAUACCUAUTT against Olfr665,-0.665 (inactive)
18,GCACCAUGAAUGGAGAUGATT against Prl2c5,-2.56 (active)
19,GGCCCUAGAUGAGCACAAATT against Kcnh3,2.48 (active)
20,GGUUUUAUCCCUGUUUCCUTT against Naaa,-0.115 (inactive)
21,CCCAAAGCCCUUUUAAACUTT against Hmbs,0.301 (inactive)
22,CCACUUUCAACCUGACCGUTT against Pcdhac2,0.345 (inactive)

row,Sequence,z-score
1,GCACUUUGUGCUAUAUAAGTT against Mapk14,0.616 (inactive)
2,GGAGAACCAUAAUAAGAGUTT against Tnfrsf26,-2.88 (active)
3,GGGCAACAAGGAGUACUCATT against Prss45,-1.88 (inactive)
4,CCUGCUUGCCAACACCAUATT against Slc39a13,-2.2 (active)
5,GGUCUUCGAAACACAGCUGTT against Exoc3l2,-0.402 (inactive)
6,GGUAGACUCUAGAUUAAGATT against Srrm2,-0.58 (inactive)
7,GGUACACAACCAUCCUUGATT against Olfr600,-2.33 (active)
8,GGGUAUGAGUGCAGACUAUTT against Zcchc9,0.803 (inactive)
9,GCAAGUGUUAGAACACAAGTT against Cish,0.823 (inactive)
10,GGUUCUUGUUCAUUCUCUUTT against Slc4a4,-0.0837 (inactive)
11,GGCCAUCGAACUCAAUCUCTT against Lrrc57,0.243 (inactive)
12,GGAGCAGAGAAACUUCUCGTT against Gigyf1,-2.09 (active)
13,GAUGAUUGACGACAUGGAATT against Rgs9bp,0.656 (inactive)
14,GGCUGAAAGUGAAGAAACGTT against Srp68,-2.11 (active)
15,GCUCUCAUACACGGUGGAATT against Ros1,-0.272 (inactive)
16,GUUCCUCAGUAUGUUGCCATT against Olfr126,-2.85 (active)
17,GGAGUCUGUGAACAAUCUCTT against Mx2,0.0232 (inactive)
18,GGUGGUUUGUGAUGAAAAUTT against Pabpc1,2.11 (active)
19,AUCUUUCAGUCACACGACCTT against A730085E03Rik,-0.942 (inactive)
20,GGACAUCUACACCAUUUGGTT against Mplkip,-2.11 (active)
21,GCUGAAUACCCUUUUAGUUTT against Atp2c1,0.317 (inactive)
22,GGUGCUUGAUUUUGUGCAGTT against Psmd13,-0.00516 (inactive)

row,Sequence,z-score
1,CGACAAGGAGACCUACAAATT against Itm2b,0.615 (inactive)
2,UACCCAUUGUCAAGUUGGATT against Grm4,-0.634 (inactive)
3,CCGACAUUUUCGUCACCAGTT against Gabra1,-1 (inactive)
4,GCGCUAGAAGGCCAGAUAUTT against Orm3,-0.155 (inactive)
5,GGAGUCCAAGUUUAAGGAATT against 4930522H14Rik,-1.65 (inactive)
6,GGAGUGAUGUCCAUACUGGTT against Leap2,-2.57 (active)
7,GGACUUUGAGAAAGCAUUCTT against Pck1,-2.03 (active)
8,GGCACAUUGUGGUGUCUUGTT against Pycr1,-3e-05 (inactive)
9,GGCAAGAUGAAUUAAAAUGTT against Gcfc2,-0.964 (inactive)
10,CCCGUGGUCCUACAUUGUUTT against Cdon,2.39 (active)
11,GGUCAUUUUGGGAUAUCAGTT against Lman1,-1.19 (inactive)
12,GCAGGUGAAGAGUGAUUUUTT against Il10,0.318 (inactive)
13,GGAAUUGGUUCAGAAAUAUTT against Rtn4,3.09 (active)
14,CCACAUGCCUGAGAGAUUCTT against Spp2,1.28 (inactive)
15,GGAGAGACAUCCAAAAGUATT against H60a,0.658 (inactive)
16,GCAGUACGCUGCAUUUAAATT against Mtrf1l,0.551 (inactive)
17,GGCCGUUUCCUACCUCAUGTT against Cckbr,-1.09 (inactive)
18,CGACCUAACCAACAUGCUUTT against Asap3,0.0248 (inactive)
19,GGUGUUCAAAAUUCCUGCCTT against Mbl2,0.0864 (inactive)
20,GGUGAACUUCUUUGGUGCATT against Hsd11b2,0.0519 (inactive)
